Laboratory results reported in the supplement of paper PMC6555819.

Tests used:
Assay in all cases: PBM binding z-score (relative to random genomic background probes); higher = stronger binding; sequences stand for … in GC…GCGATTGACAGCGTAGAATGAAGG
[1] = tested on: FXR:RXRa (NR concentration 270 nM, RXRa partner concentration 90 nM)
How it was run: (§1)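 The probes on custom Agilent 4×180K protein-binding microarrays were double-stranded, with 34-nt variable regions bearing direct-repeat seeds, single-nucleotide variants, half-site ablations and random human genomic background sequences. Incubation lasted 1 h with ligand-free nuclear receptor dimers in PBS pH 7.4, 2% milk, 0.02% Triton X-100, 1 mM DTT, 0.2 mg/mL BSA and 0.4 mg/ml salmon testes DNA. Antibodies against each partner (one per run) detected bound dimers, and fluorescence scans were regression-normalized. Binding z-scores take the random background probes as reference.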

[2] = tested on: LXRa:RXRa (NR concentration 270 nM, RXRa partner concentration 90 nM)
How it was run: as §1

[3] = tested on: LXRa homodimer (NR concentration 270 nM)
How it was run: as §1

[4] = tested on: LXRb:RXRa (NR concentration 270 nM, RXRa partner concentration 90 nM)
How it was run: as §1

[5] = tested on: LXRb homodimer (NR concentration 270 nM)
How it was run: as §1

[6] = tested on: PPARa:RXRa (NR concentration 270 nM, RXRa partner concentration 90 nM)
How it was run: as §1

[7] = tested on: PPARg:RXRa (NR concentration 180 nM, RXRa partner concentration 90 nM)
How it was run: as §1

[8] = tested on: PPARg:RXRa 270nM:90nM, anti-RXR (NR concentration 270 nM, RXRa partner concentration 90 nM)
How it was run: as §1

[9] = tested on: PPARg:RXRa 30nM:10nM, anti-RXR (NR concentration 30 nM, RXRa partner concentration 10 nM)
How it was run: as §1

[10] = tested on: PPARg:RXRa 90nM:30nM, anti-RXR (NR concentration 90 nM, RXRa partner concentration 30 nM)
How it was run: as §1

Sequence	PBM binding z-score [1]	PBM binding z-score [2]	PBM binding z-score [3]	PBM binding z-score [4]	PBM binding z-score [5]	PBM binding z-score [6]	PBM binding z-score [7]	PBM binding z-score [8]	PBM binding z-score [9]	PBM binding z-score [10]
GCATACAGGTGAAACGCAGGTAACTCAGGGTGGC	-0.0721	0.132	-0.487	-0.143	-0.74	1.35	1.04	0.609	-0.12	0.232
CCGACTGGGGCATAAGCTTACCATAAGCCAGCCC	-0.673	-0.689	-0.589	-0.747	-1.15	-0.16	0.765	1.04	-0.348	0.228
CCTTACGGGTCGAGGTTATAGCACGGGTGGTACG	1.26	1.27	-0.211	0.916	-0.417	2.42	0.822	1.01	-0.146	0.242
CAAACTAGGTAAAGAGGTCAAAGTCCGCTTCCCG	4.77	5.01	4.55	4.65	1.08	5.7	6.6	6.92	5.17	7.2
CGAACTAGGTCAGTGACAGGACAGTGAATAGTAA	1.32	0.944	-0.268	0.82	-0.44	3.47	5.73	4.86	1.66	4.11
CGTCCAAGGTGAGCAGGTCAGTGAAAGCGACGTG	0.495	0.118	-0.619	0.202	-1.28	1.73	0.537	1.08	-0.475	0.388
GCATATAGGTAATAGAAGGTGAAAGTCCGATTGT	0.555	1.95	0.235	0.582	-0.597	1.78	1.24	1.35	0.321	0.9
TCATATAGGTAAAAGGTGAGAGTCGGTGTGGTAA	1.07	1.56	-0.0844	1.55	0.0234	4.75	8.85	8.5	7.77	10
CGAACCAGGTCAAGGACAGTGAATCTCCGCACGC	4.75	2.98	0.32	2.36	-0.00984	4.52	4.96	4.26	1.28	3.31
CCTGCTAGGTCAATGGTCAGCTGAAGCAGCTCGC	3.06	2.17	-0.221	1.45	-0.203	3.22	4.4	5.35	2.69	4.92
ACTAGCAGGCCAATTTTGGGTCACTCAAACAAAG	0.105	0.0624	0.139	0.747	-0.68	1.8	0.396	0.508	-0.304	-0.0238
ACTATTAGTTGAGACTAGGGCAACCGATAGGTTG	-0.2	-0.21	-0.416	-0.304	0.0178	0.296	0.679	0.33	0.227	-0.101
GCTGCTAGGTCAACGGATGGTCAGCTAAAGCTCG	3.29	2.35	-0.22	1.34	-0.253	3.2	2.58	2.83	0.601	2.06
CGTCCATGGTCAAGGTCAGTGAAAGAGACTCGAA	1.92	1.67	0.03	1.6	-0.273	2.38	1.13	1.68	0.0317	0.977
TAGCCTAGGTCATGGGCCGGTATACCACGCGAAC	4.76	3.42	0.261	2.72	0.0172	4.23	3.35	3.56	0.856	2.46
CCACGGAGGACAGAAGGTCAGAGCTGTCCGCTTT	1.39	1.72	-0.0316	1.33	-0.786	2.11	0.277	0.736	-0.771	0.384
GCTTGTAGATCAAGGTTGAGAAAGACTAAGCTAA	-0.651	-0.5	-0.84	-0.489	-0.831	1.3	2.27	3.37	1.77	3
TTACCAAGGGGAAGGTCGTTGATCCCTCTGTAGA	0.907	0.734	-0.259	0.976	-0.862	1.38	0.79	2.13	0.461	1.52
TCTGATAGGTCAGTTGGTCAGCTAACGAGCTGCC	2.27	2.12	0.378	1.59	0.846	2.67	1.19	2.4	2.52	2.3
CGGCCAAGGTCAGCAGGTCAGTGAAAGCGACGTG	5.72	3.58	-0.0772	2.9	-0.899	4.86	4.33	4.32	0.918	2.85
GGAACGAGGGAAAAGTTGATAGCATCTGTCGACG	-0.286	-0.349	-0.321	-0.59	-0.568	1.15	2.04	3.68	1.71	3.49
GCTAGCTGGCCATTTGGGTCACTCAATGACGGGC	-0.265	-0.387	-0.995	-0.164	-1.15	0.689	0.205	-0.0931	-1	-0.612
GATACAGGGTCATGGCCAGAGTACGCGTATTGAT	6.5	4.72	-0.00415	3.79	-0.283	5.65	6.02	6.38	2.73	4.67
CGAACTAGGTCAGAACTGGACAGTGAAGGATGAT	0.671	0.375	-0.326	0.262	-0.439	3.26	5.1	4.49	1.77	3.68

Sequence	PBM binding z-score [1]	PBM binding z-score [2]	PBM binding z-score [3]	PBM binding z-score [4]	PBM binding z-score [5]	PBM binding z-score [6]	PBM binding z-score [7]	PBM binding z-score [8]	PBM binding z-score [9]	PBM binding z-score [10]
AGAACGAGGGCACGCTGAGTTGAGAGCAGAGTAG	1.03	1.06	-0.514	0.188	-0.934	2.12	2.05	1.81	0.0205	0.958
ACTAGCATGCCAAGTTTGGGTCACTCAAACAAAG	0.0536	0.057	-0.432	0.606	-0.573	1.23	0.0927	0.138	-0.204	-0.214
ATCTCTAGGTAAGACTAAGTTCAGTGAAGAACGC	0.633	0.867	0.705	0.595	0.815	0.936	0.481	1.71	0.577	1.75
CTACCAAGGTGAACAACGTCGTTGATTACTATTC	0.772	0.327	-0.307	0.812	-0.301	1.29	0.69	0.538	-0.133	0.52
ATTGAAAGGTCGTGAGGTGAGTATACAGAAAGGC	5.67	4.67	0.73	3.49	1.2	5.38	4.88	5.01	2.23	3.64
CGTCCAAGGTCAAAGATCAGTGAAGAGATGACGG	6.99	5.44	0.528	4.2	1.25	5.75	6.08	6.43	3.08	5.64
TCATATAAGTAAAAGGTGAAAGTCGGTGTGGTAA	1.04	1.71	0.168	1.8	0.141	3.59	3.78	5.58	5.48	6.35
TAGCCTAGGTCATGCGGGCCAGTCTAGTGTCGGC	3.89	3.03	-0.0115	1.36	-0.0777	3.43	2	2.23	-0.051	0.877
CAAACTAGGTCCAGAGGTCAAAGTCCGCTTCCCG	4.77	5.55	5.71	5.03	1.62	5.29	5.18	6.22	4.37	6.29
GCATATTGGTAATACAAGGTGAAAGTCCGATTGT	0.142	-0.00547	0.127	0.0375	-0.19	0.519	0.364	0.443	0.33	0.00917
AATACAGGGTCATGGTAGGCCAGAGTACGCACAG	7.24	6.51	2.02	4.67	1.09	6.07	6.85	6.13	2.87	4.97
GATACAGGGTCAAGGCCGGAGTACGCGTATTGAT	6.13	4.13	0.0137	3.51	-0.495	5.66	5.78	5.32	1.81	3.85
CCTTACGGGTCACGCGGTTATAGCACGACGAGCG	6.26	4.51	0.11	3.64	0.0354	5.65	6.07	6.24	2.58	4.96
CGTGCAAGGTCAAAGGTCAGTGAAGAGATGACGG	8.16	6.9	3.14	6.7	1.86	7.4	10.9	9.02	7.56	9.38
TATACAGGGTCAACGGCCAGAGTACGAATGTCGA	6.91	5.76	2.15	4.65	2.1	5.54	6.79	6	3.43	5.19
CTTCGGAGGACAGAAGGTCAGAGCTGTCCGCTTT	1.6	1.84	-0.0247	0.975	-0.772	1.85	-0.0897	1.07	-0.905	0.484
GCTTGTAGATCAAGGTTAAGAAGGACTAAGCTAA	0.204	0.416	-0.49	0.546	-1.11	1.38	0.945	2.08	0.323	1.79
ACTATTCGTTGAGACGAGGGCAACCGATAGGTTG	0.146	-0.0079	-0.194	0.132	0.215	0.431	0.548	0.366	0.255	0.115
CAAACTAGGTCACCGGAAGGACAAAGTCCGCATG	4.67	3.57	0.547	2.71	0.36	5.63	9.49	7.51	6.09	7.18
TGAATGAAGTTATAAGATCAGGGAACGTTGCAAA	-0.521	-0.697	-0.369	-0.457	-0.454	-0.296	0.116	-0.239	0.157	-0.0808
ATCGAAAGGTCGAGGTGAGTACAGAGAAAGGGAA	4.22	3.51	0.276	2.53	0.653	4.64	3.5	3.96	1.38	2.61
CGAACTAGGTCAGAACAGGAAAGTGAAGGATGAT	0.901	0.447	-0.258	0.38	-0.116	3.21	5.08	4.29	1.92	3.33
CTGACTGGGGCATAAGGTTACCATAAGCCAGCCC	0.671	2.05	0.0158	1.61	-0.345	2.69	3.2	3.99	2.16	3.9
CCTACTGGTCCAAAGGTCATTGATTCCAATGCTC	4.78	5.17	4.86	5.02	1.52	5.67	9.11	9.11	7.82	9.09
